# Test results: PubChem BioAssay
# Active and inactive are the calls of the source. Unless noted, how the calls were made is not given here.
# How the values were obtained:
# [1] = system: Wnt5a (protein binding on small-molecule microarray); assay: small molecules binding Wnt5a protein – biophysical, small-molecule microarray, 635/667 nm fluorescence, primary screen (AID 1142); conditions: 635 nm fluorescence, higher = more signal;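 further: fluorescence read at 667 nm with signal to noise per printed feature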
# [2] = ATP-based viability of Huh7 replicon cells – cell-based, CellTiter-Glo luminescence, basal, 48 h, cytotoxicity control for HCV replication inhibitor project, primary screen (AID 1143); conditions: higher = more signal, called active from +8 up or from −8 down;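 further: Huh7 hepatoma cells carrying a hepatitis C replication reporter with no stimulus; test concentration not given here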
# [3] = Pseudomonas biofilm growth suppression – PAO1 strain, BacTiter-Glo luminescence, LB-PBS, primary screen (AID 1144); conditions: P. aeruginosa PAO1 biofilm, 12 h, higher = more signal
# [4] = basal CRE-LacZ reporter activity in PC12 – cell-based, unstimulated, primary screen (AID 1145); conditions: no forskolin, luminescence, 4.5 h, higher = more signal, called active from +8 up or from −8 down
# [5] = forskolin-driven CRE-LacZ activity in PC12 – cell-based, CRE-LacZ reporter, forskolin-stimulated, primary screen (AID 1146); conditions: luminescence, 4.5 h, higher = more signal, called active from +8 up or from −8 down;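 further: PC12 cells with 6xCRE LacZ reporter stimulated by forskolin 10 µM; beta-galactosidase reporter signal reflecting CREB driven transcription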
# [6] = target: Streptavidin (Streptomyces avidinii) (UniProt P22629); assay: compounds binding control protein streptavidin – biophysical, small-molecule microarray, 635/667 nm fluorescence, artefact control for SMM compound annotation, primary screen (AID 1147); conditions: higher = more signal;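 further: signal reflects streptavidin binding to arrayed compounds as a control protein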
# [7] = probe aInhba binding on compound microarray – biochemical, small-molecule microarray, 635/667 nm fluorescence, primary screen (AID 1148); conditions: higher = more signal;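 further: score merges 667nm spot fluorescence with signal-to-noise for antibody binding to printed compounds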
# Torsin-1A (Homo sapiens) [8] = target: Torsin-1A (Homo sapiens) (UniProt O14656); assay: TOR1A wild-type binding on microarray – cell lysate, small-molecule microarray, lysate, 635/667 nm, primary screen (AID 1149); conditions: COS7 hTOR1A-WT lysate, 635 nm fluorescence, higher = more signal
# Torsin-1A (Homo sapiens) [9] = target: Torsin-1A (Homo sapiens) (UniProt O14656); assay: torsin A mutant lysate binding on microarrays – cell lysate, small-molecule microarray, COS7 lysate, 635/667 nm fluorescence, primary screen (AID 1150); conditions: COS7 hTOR1A mutant lysate, 635 nm fluorescence, higher = more signal;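 further: score pools 667 nm emission and signal to noise measuring lysate protein binding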
# [10] = system: Sonic hedgehog protein (Shh); assay: Sonic hedgehog microarray binding compounds – biochemical, small-molecule microarray, 635/667 nm fluorescence, primary screen (AID 1151); conditions: 635 nm fluorescence, higher = more signal;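 further: Shh protein binding to compounds spotted on small-molecule microarray slides; score combines spot fluorescence intensity with signal-to-noise across triplicate slides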
# [11] = optical density shifts of acrAB sulA E. coli – strain DRC41, OD650, 48 h, E. coli filamentation inducer project, primary screen (AID 1152); conditions: higher = more signal, called active from +8 up or from −8 down;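 further: E. coli MC1000 strain DRC41 lacking acrAB efflux pump and sulA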
# [12] = probe aLefty1 binding on compound microarray – biochemical, small-molecule microarray, 635/667 nm fluorescence, primary screen (AID 1153); conditions: higher = more signal;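 further: score merges spot fluorescence with signal-to-noise ratio from the scanned slide images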
# [13] = plasmodial surface anion channel blockers, osmotic lysis – cell-based, P. falciparum Indochina, OD700, 1 h, primary screen (AID 1154); conditions: P. falciparum Indochina infected RBC osmotic lysis, higher = more signal, called active from +8 up or from −8 down
# [14] = plasmodial surface anion channel blockers, osmotic lysis – cell-based, P. falciparum Indochina, OD700, 2 h, primary screen (AID 1155);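 further: lysis reports solute entry through the parasite surface anion channel PSAC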; conditions: P. falciparum Indochina infected erythrocytes, higher = more signal, called active from +8 up or from −8 down
# [15] = changes in parasitized red cell lysis, either direction – P. falciparum Indochina, OD700, 3 h, PSAC antagonist project, primary screen (AID 1156); conditions: P. falciparum-infected erythrocytes, osmotic lysis, higher = more signal, called active from +8 up or from −8 down
# [16] = plasmodial surface anion channel blockers, osmotic lysis – cell-based, P. falciparum Indochina, OD700, 18 h, primary screen (AID 1157); conditions: P. falciparum Indochina infected erythrocytes, osmotic lysis OD700, 18 h; higher = more signal, called active from +8 up or from −8 down
# [17] = S6 kinase pathway phospho-S6 level changes – cell-based, A549, cytoblot, luminescence, serum-stimulated, primary screen (AID 1158); conditions: 5 h, higher = more signal;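 further: serum-stimulated A549 lung adenocarcinoma cells; signal is phosphorylated S6 detected by cytoblot immunostaining with HRP secondary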
# [18] = target: NADPH oxidase 2 (Homo sapiens) (UniProt P04839); assay: compounds shifting NOX2 Amplex Red fluorescence – cell-based, HEK293-NOX2, PMA-stimulated, NOX inhibitor project, primary screen (AID 1159); conditions: 45 min, higher = more signal, called active from +8 up or from −8 down; further: test concentration not given here
# [19] = target: NADPH oxidase 4 (Homo sapiens) (UniProt Q9NPH5); assay: compounds shifting NOX4 Amplex Red fluorescence – cell-based, HEK293-NOX4, tetracycline-induced, NOX inhibitor project, primary screen (AID 1160); conditions: HEK293-NOX4, Amplex Red H2O2 fluorescence, 45 min; higher = more signal, called active from +8 up or from −8 down
# [20] = target: NADPH oxidase 5 (Homo sapiens) (UniProt Q96PH1); assay: compounds shifting NOX5 Amplex Red fluorescence – cell-based, HEK293-NOX5, NOX inhibitor project, primary screen (AID 1161); conditions: HEK293-NOX5, ionomycin, 45 min, higher = more signal
# Chain of NADPH oxidase 5 (Homo sapiens) (Q96PH1 whole entry, looked up): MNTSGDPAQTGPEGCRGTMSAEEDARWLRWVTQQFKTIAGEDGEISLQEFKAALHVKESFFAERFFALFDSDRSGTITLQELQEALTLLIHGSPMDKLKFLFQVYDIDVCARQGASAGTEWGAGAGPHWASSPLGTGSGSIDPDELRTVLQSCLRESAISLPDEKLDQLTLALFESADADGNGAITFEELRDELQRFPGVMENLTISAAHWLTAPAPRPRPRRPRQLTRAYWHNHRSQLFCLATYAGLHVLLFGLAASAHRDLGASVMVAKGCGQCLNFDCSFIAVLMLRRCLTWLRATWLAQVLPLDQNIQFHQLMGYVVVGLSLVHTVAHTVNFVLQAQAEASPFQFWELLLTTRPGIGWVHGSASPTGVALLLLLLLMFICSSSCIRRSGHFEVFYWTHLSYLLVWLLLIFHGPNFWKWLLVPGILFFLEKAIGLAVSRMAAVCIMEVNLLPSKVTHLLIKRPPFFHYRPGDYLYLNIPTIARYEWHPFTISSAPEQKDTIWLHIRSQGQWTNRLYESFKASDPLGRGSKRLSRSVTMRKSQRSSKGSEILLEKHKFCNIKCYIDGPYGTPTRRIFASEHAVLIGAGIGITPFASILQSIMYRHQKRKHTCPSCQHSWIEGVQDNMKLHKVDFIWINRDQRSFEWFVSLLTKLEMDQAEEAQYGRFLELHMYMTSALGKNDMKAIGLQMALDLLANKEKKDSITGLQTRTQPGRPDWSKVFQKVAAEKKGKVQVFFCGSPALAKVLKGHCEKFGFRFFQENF
# Chain of Torsin-1A (Homo sapiens) (O14656 whole entry, looked up): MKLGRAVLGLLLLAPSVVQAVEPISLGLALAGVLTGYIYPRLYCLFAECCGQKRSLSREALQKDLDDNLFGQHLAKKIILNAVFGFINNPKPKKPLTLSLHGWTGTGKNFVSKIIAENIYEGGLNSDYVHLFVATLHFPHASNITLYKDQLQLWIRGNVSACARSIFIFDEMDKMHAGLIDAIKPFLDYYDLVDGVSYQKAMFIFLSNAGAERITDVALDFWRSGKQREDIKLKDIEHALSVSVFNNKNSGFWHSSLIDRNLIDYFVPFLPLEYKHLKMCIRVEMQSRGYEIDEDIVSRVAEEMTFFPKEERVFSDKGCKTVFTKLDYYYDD
# Chain of NADPH oxidase 2 (Homo sapiens) (P04839 whole entry, looked up): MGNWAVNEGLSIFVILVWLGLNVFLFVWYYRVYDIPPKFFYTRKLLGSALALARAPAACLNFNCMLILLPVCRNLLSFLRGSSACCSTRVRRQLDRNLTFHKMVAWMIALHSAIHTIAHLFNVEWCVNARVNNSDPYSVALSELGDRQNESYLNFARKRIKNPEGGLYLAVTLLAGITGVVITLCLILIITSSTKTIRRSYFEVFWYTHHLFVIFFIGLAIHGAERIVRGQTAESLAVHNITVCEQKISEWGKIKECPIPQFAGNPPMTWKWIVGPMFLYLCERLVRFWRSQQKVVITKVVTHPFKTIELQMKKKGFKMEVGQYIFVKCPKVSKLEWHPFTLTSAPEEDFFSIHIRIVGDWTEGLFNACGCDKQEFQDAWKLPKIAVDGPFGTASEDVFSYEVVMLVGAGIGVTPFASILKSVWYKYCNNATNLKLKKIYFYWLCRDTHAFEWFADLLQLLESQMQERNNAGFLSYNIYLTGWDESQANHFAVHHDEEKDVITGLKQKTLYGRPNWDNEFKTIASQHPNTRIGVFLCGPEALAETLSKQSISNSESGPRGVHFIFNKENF
# Chain of NADPH oxidase 4 (Homo sapiens) (Q9NPH5 whole entry, looked up): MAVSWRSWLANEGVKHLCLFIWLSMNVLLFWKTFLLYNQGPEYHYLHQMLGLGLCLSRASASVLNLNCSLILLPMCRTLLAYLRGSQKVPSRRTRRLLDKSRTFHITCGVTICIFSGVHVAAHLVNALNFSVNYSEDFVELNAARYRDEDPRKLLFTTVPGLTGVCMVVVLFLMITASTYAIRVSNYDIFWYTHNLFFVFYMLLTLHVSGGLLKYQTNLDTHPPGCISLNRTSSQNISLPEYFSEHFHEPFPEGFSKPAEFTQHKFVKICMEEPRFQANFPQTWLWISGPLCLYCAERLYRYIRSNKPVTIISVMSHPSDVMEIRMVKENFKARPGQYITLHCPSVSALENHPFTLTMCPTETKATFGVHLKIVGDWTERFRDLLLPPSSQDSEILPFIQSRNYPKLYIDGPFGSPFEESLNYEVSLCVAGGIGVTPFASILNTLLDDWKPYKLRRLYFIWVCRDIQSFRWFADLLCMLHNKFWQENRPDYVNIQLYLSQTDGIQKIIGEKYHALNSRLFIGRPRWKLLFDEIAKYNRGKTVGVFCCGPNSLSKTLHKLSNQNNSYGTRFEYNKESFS
# Chain of Streptavidin (Streptomyces avidinii) (P22629 whole entry, looked up): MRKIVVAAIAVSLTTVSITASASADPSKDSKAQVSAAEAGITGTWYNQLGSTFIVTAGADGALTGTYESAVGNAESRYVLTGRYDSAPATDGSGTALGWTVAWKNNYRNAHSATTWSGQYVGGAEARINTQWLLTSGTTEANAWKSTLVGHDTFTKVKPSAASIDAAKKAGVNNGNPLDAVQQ
SMILES,composite z-score [1],z-score [2],z-score [3],z-score [4],z-score [5],composite z-score [6],composite z-score [7],composite z-score (Torsin-1A (Homo sapiens) [8]),composite z-score (Torsin-1A (Homo sapiens) [9]),composite z-score [10],z-score [11],composite z-score [12],z-score [13],z-score [14],z-score [15],z-score [16],z-score [17],z-score [18],z-score [19],z-score [20]
C=CCNC(=O)[C@@H]1[C@H]2C(=O)O[C@H](c3ccccc3)[C@H](c3ccccc3)N2[C@H](c2ccc(OCCO)cc2)[C@@]12C(=O)N(C(=O)OCCOC)c1ccc(C#CCC(C(=O)OC)C(=O)OC)cc12,0.486,-2.47 (inactive),0.975 (inactive),0.208 (inactive),-0.208 (inactive),0.386,0.322,0.126,0.681,1.09,-0.314 (inactive),0.404,7.08 (inactive),1.72 (inactive),-0.211 (inactive),0.581 (inactive),-0.0943,2.26 (inactive),1.2 (inactive),1.37
[N-]=[N+]=NCc1ccccc1[C@H]1OC(c2ccc(OCCCO)cc2)=N[C@@]1(Cc1ccccc1)C(=O)N1CCCCC1,1.5,-5.29 (inactive),0.437 (inactive),-0.16 (inactive),0.357 (inactive),0.733,0.204,0.178,0.392,0.413,0.796 (inactive),0.0331,28.4 (active),23.2 (active),1.75 (inactive),1.77 (inactive),1.3,-3.54 (inactive),-0.919 (inactive),-1.28
CC(C)C(=C=CC[C@H](O)c1ccc(CO)o1)CCO,-0.0164,0.243 (inactive),-0.0587 (inactive),1.87 (inactive),1.33 (inactive),0.0515,-0.0963,0.385,0.291,1.71,-0.543 (inactive),0.0494,1.77 (inactive),0.408 (inactive),0.186 (inactive),-0.012 (inactive),-0.516,0.228 (inactive),-0.345 (inactive),-0.21
CCCNC(=O)[C@@H]1c2ccccc2C(=O)N(Cc2ccccc2OC)[C@H]1c1ccc(CO)cc1,0.304,-0.67 (inactive),0.376 (inactive),0.001 (inactive),-0.312 (inactive),0.867,-0.0066,-0.3,0.889,1.52,0.0817 (inactive),-0.0011,2.32 (inactive),0.117 (inactive),0.297 (inactive),0.0117 (inactive),-0.439,0.802 (inactive),0.998 (inactive),0.686
Cc1ccc(S[C@]2(C(=O)NCC(C)C)CC(=O)N(Cc3cc(C(F)(F)F)cc(C(F)(F)F)c3)[C@@H]2c2ccc(CO)cc2)cc1,0.226,0.52 (inactive),-0.846 (inactive),-0.0781 (inactive),1.02 (inactive),-0.342,0.652,0.234,0.118,0.391,-0.687 (inactive),0.2,1.3 (inactive),0.596 (inactive),0.664 (inactive),0.13 (inactive),-0.0958,1.73 (inactive),0.823 (inactive),-0.188
[N-]=[N+]=Nc1ccccc1C[C@]1(C(=O)NCc2ccccc2)N=C(c2ccc(OCCCO)cc2)O[C@H]1c1ccccc1N=[N+]=[N-],0.933,-4.05 (inactive),0.0249 (inactive),1.77 (inactive),-0.741 (inactive),1.73,-0.156,0.109,0.286,-0.4,-0.107 (inactive),-0.353,28.1 (active),28.7 (active),2.76 (inactive),5.76 (inactive),0.096,-1.87 (inactive),0.483 (inactive),-0.32
CC(C)N1CC=CC23O[C@@H]4C=CCOC(=O)[C@@H]4[C@H]2C(=O)N(CCCCCO)[C@@H]3C1=O (stereo not given in full),-0.094,-1.27 (inactive),-1.56 (inactive),-1.72 (inactive),-0.679 (inactive),-0.48,-0.152,-0.167,1.09,0.0095,2.79 (inactive),0.19,0.641 (inactive),0.0869 (inactive),0.204 (inactive),0.236 (inactive),1.73,0.865 (inactive),0.225 (inactive),1.44
CC(c1ccccc1)C(O)C1C=CC2C(=O)N(C)C(=O)C2N1NC(=O)OC(C)(C)C (stereo not given),0.472,0.834 (inactive),0.059 (inactive),0.622 (inactive),-0.434 (inactive),2.15,0.19,0.516,1.13,-0.656,-0.288 (inactive),0.839,0.667 (inactive),0.871 (inactive),-0.344 (inactive),0.508 (inactive),-0.683,-0.326 (inactive),-0.289 (inactive),-1.2
CC(C)NC(=O)[C@@H]1c2ccccc2C(=O)N(C(C)C)[C@H]1c1ccc(CO)cc1,-0.152,0.245 (inactive),1.28 (inactive),0.441 (inactive),0.0729 (inactive),-0.977,-0.193,0.0645,2.08,-0.659,1.17 (inactive),-0.228,3.85 (inactive),1.18 (inactive),0.151 (inactive),0.207 (inactive),0.0843,0.274 (inactive),0.614 (inactive),0.964
